Screen size: about 5,500 compounds; about 2,000 (36%) were called active. About 18% were inconclusive and are not listed. No stated cut-off is given here; in the data, active means normalized growth mostly below about 0.91 (no sharp cut-off); inconclusive means no clear call, values can overlap the other calls; inactive means mostly above about 0.92. The list shows a part of the results.
Test: chemical genetic growth profiling, strain panel (AID 1159580);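 further: tested at 20 µM; growth read once vehicle control cultures reached saturation at 30 °C; 1 = growth at the plate median or of vehicle wells; lower values mean less growth of the strain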
Details: growth OD

Measured: normalized growth

CCCCC(=O)O[C@]1(C(=O)CO)[C@@H](C)CC2C3CCC4=CC(=O)C=C[C@]4(C)[C@@]3(F)C(O)C[C@@]21C (some centres undefined)
inactive: S. cerevisiae deletion strains, locus YKL009W, strain mrt4, active compounds read low 0.969 | S. cerevisiae deletion strains, locus YKL068W, active compounds read low 0.991 | S. cerevisiae deletion strains, locus YKL085W, strain MDH1 (second series), active compounds read low 0.987 | S. cerevisiae deletion strains, locus YKL085W, strain MDH1, active compounds read low 0.987 | S. cerevisiae deletion strains, locus YKL160W, strain elf1, active compounds read low 0.958 | S. cerevisiae deletion strains, locus YKL190W, strain CNB1, active compounds read low 0.999 | S. cerevisiae deletion strains, locus YKR001C, strain vps1, active compounds read low 0.972 | S. cerevisiae deletion strains, locus YKR026C, strain gcn3, active compounds read low 0.97 | S. cerevisiae deletion strains, locus YKR091W, strain srl3, active compounds read low 0.986 | S. cerevisiae deletion strains, locus YLL001W, strain dnm1, active compounds read low 0.919 | S. cerevisiae deletion strains, locus YLL026W, active compounds read low 0.964 | S. cerevisiae deletion strains, locus YLL041C, strain sdh2, active compounds read low 0.991 | S. cerevisiae deletion strains, locus YLR027C, strain aat2, active compounds read low 0.977 | S. cerevisiae deletion strains, locus YLR039C, strain RIC1, active compounds read low 1.07 | S. cerevisiae deletion strains, locus YLR058C, strain SHM2, active compounds read low 0.95 | S. cerevisiae deletion strains, locus YLR102C, strain apc9, active compounds read low 1 | S. cerevisiae deletion strains, locus YLR113W, strain HOG1, active compounds read low 0.956 | S. cerevisiae deletion strains, locus YLR221C, strain rsa3, active compounds read low 0.993 | S. cerevisiae deletion strains, locus YLR258W, strain gsy2, active compounds read low 0.99 | S. cerevisiae deletion strains, locus YLR262C, strain YPT6 (second series), active compounds read low 0.948 | S. cerevisiae deletion strains, locus YLR262C, strain YPT6, active compounds read low 1.01 | S. cerevisiae deletion strains, locus YLR268W, strain sec22, active compounds read low 0.96 | S. cerevisiae deletion strains, locus YLR320W, strain mms22, active compounds read low 0.996 | S. cerevisiae deletion strains, locus YLR330W, strain CHS5, active compounds read low 0.99 | S. cerevisiae deletion strains, locus YLR342W, strain FKS1 (second series), active compounds read low 1 | S. cerevisiae deletion strains, locus YLR342W, strain FKS1, active compounds read low 0.973 | S. cerevisiae deletion strains, locus YLR357W, strain rsc2, active compounds read low 1 | S. cerevisiae deletion strains, locus YLR370C, strain arc18, active compounds read low 0.977 | S. cerevisiae deletion strains, locus YLR371W, strain rom2, active compounds read low 0.984 | S. cerevisiae deletion strains, locus YLR384C, strain iki3, active compounds read low 0.963 | S. cerevisiae deletion strains, locus YLR418C, strain cdc73, active compounds read low 0.973 | S. cerevisiae deletion strains, locus YML016C, strain PPZ1, active compounds read low 0.987 | S. cerevisiae deletion strains, locus YML032C, strain rad52, active compounds read low 1 | S. cerevisiae deletion strains, locus YML120C, strain ndi1, active compounds read low 0.998 | S. cerevisiae deletion strains, locus YML124C, strain tub3, active compounds read low 1.01 | S. cerevisiae deletion strains, locus YMR058W, strain fet3, active compounds read low 0.981 | S. cerevisiae deletion strains, locus YMR078C, strain ctf18, active compounds read low 0.98 | S. cerevisiae deletion strains, locus YMR125W, strain sto1, active compounds read low 0.99 | S. cerevisiae deletion strains, locus YMR129W, active compounds read low 0.988 | S. cerevisiae deletion strains, locus YMR205C, strain PFK2, active compounds read low 0.984 | S. cerevisiae deletion strains, locus YMR223W, strain ubp8, active compounds read low 0.974 | S. cerevisiae deletion strains, locus YMR231W, strain pep5, active compounds read low 0.979 | S. cerevisiae deletion strains, locus YMR307W, strain GAS1, active compounds read low 0.968 | S. cerevisiae deletion strains, locus YNL067W, strain RPL9B, active compounds read low 0.964 | S. cerevisiae deletion strains, locus YNL071W, strain lat1, active compounds read low 0.918 | S. cerevisiae deletion strains, locus YNL128W, strain TEP1, active compounds read low 0.968 | S. cerevisiae deletion strains, locus YNL153C, strain GIM3, active compounds read low 0.923 | S. cerevisiae deletion strains, locus YNL183C, strain NPR1, active compounds read low 0.933 | S. cerevisiae deletion strains, locus YNL209W, strain ssb2, active compounds read low 0.975 | S. cerevisiae deletion strains, locus YNL233W, strain BNI4, active compounds read low 0.963 | S. cerevisiae deletion strains, locus YNL248C, strain rpa49, active compounds read low 0.967 | S. cerevisiae deletion strains, locus YNL250W, strain rad50, active compounds read low 0.978 | S. cerevisiae deletion strains, locus YNL271C, strain bni1, active compounds read low 0.971 | S. cerevisiae deletion strains, locus YNL298W, strain CLA4, active compounds read low 0.977 | S. cerevisiae deletion strains, locus YNL307C, strain MCK1, active compounds read low 0.979 | S. cerevisiae deletion strains, locus YNL322C, strain KRE1 (second series), active compounds read low 0.954 | S. cerevisiae deletion strains, locus YNR049C, strain mso1, active compounds read low 0.983 | S. cerevisiae deletion strains, locus YNR052C, strain pop2, active compounds read low 0.979 | S. cerevisiae deletion strains, locus YOL006C, strain TOP1, active compounds read low 0.98 | S. cerevisiae deletion strains, locus YOL012C, strain htz1 1.06 | S. cerevisiae deletion strains, locus YOL147C, strain pex11, active compounds read low 0.989 | S. cerevisiae deletion strains, locus YOR001W, strain rrp6, active compounds read low 0.938 | S. cerevisiae deletion strains, locus YOR061W, strain CKA2, active compounds read low 0.987 | S. cerevisiae deletion strains, locus YOR069W, strain VPS5, active compounds read low 0.989 | S. cerevisiae deletion strains, locus YOR070C, strain gyp1, active compounds read low 0.986 | S. cerevisiae deletion strains, locus YOR080W, strain dia2, active compounds read low 0.965 | S. cerevisiae deletion strains, locus YOR083W, strain WHI5, active compounds read low 0.956 | S. cerevisiae deletion strains, locus YOR106W, strain vam3, active compounds read low 0.929 | S. cerevisiae deletion strains, locus YOR136W, strain idh2, active compounds read low 0.979 | S. cerevisiae deletion strains, locus YOR144C, strain elg1, active compounds read low 0.994 | S. cerevisiae deletion strains, locus YOR184W, strain ser1, active compounds read low 0.984 | S. cerevisiae deletion strains, locus YOR231W, strain MKK1, active compounds read low 0.976 | S. cerevisiae deletion strains, locus YOR265W, strain rbl2, active compounds read low 0.981 | S. cerevisiae deletion strains, locus YOR270C, strain vph1, active compounds read low 0.88 | S. cerevisiae deletion strains, locus YOR290C, strain snf2, active compounds read low 1.01 | S. cerevisiae deletion strains, locus YOR316C, strain cot1, active compounds read low 0.988 | S. cerevisiae deletion strains, locus YPL051W, strain arl3, active compounds read low 0.993 | S. cerevisiae deletion strains, locus YPL055C, strain LGE1, active compounds read low 0.975 | S. cerevisiae deletion strains, locus YPL078C, strain atp4, active compounds read low 0.927 | S. cerevisiae deletion strains, locus YPL106C, strain sse1, active compounds read low 1.01 | S. cerevisiae deletion strains, locus YPL240C, strain hsp82, active compounds read low 0.967 | S. cerevisiae deletion strains, locus YPL241C, strain CIN2, active compounds read low 1 | S. cerevisiae deletion strains, locus YPL256C, strain CLN2, active compounds read low 0.973 | S. cerevisiae deletion strains, locus YPR119W, strain clb2, active compounds read low 0.993 | S. cerevisiae deletion strains, locus YPR141C, strain kar3, active compounds read low 0.968 | S. cerevisiae deletion strains, locus YPR163C, strain tif3, active compounds read low 0.985 | S. cerevisiae deletion strains, locus YPR167C, strain met16, active compounds read low 0.984 | S. cerevisiae deletion strains, strain wtn01, active compounds read low 0.992 | S. cerevisiae strains, strain wild type, active compounds read low 0.985
